Test results from PubChem BioAssay.

What was measured:
[1] = molecular target: Tumor necrosis factor receptor superfamily member 10B (Homo sapiens) (UniProt O14763); experiment: viability loss of caspase-8 NB7 cells with TRAIL – with/without TRAIL, luminescence panel, confirmation (AID 651596); conditions: NB7 neuroblastoma + caspase-8, TRAIL sensitization, NB7 Caspase-8, with TRAIL, mean of runs, at 10 µM, stronger effect = higher value
[2] = as above; conditions: NB7 neuroblastoma + caspase-8, without TRAIL, NB7 Caspase-8, without TRAIL, mean of runs, at 10 µM

Chain of Tumor necrosis factor receptor superfamily member 10B (Homo sapiens) (O14763 whole entry, looked up): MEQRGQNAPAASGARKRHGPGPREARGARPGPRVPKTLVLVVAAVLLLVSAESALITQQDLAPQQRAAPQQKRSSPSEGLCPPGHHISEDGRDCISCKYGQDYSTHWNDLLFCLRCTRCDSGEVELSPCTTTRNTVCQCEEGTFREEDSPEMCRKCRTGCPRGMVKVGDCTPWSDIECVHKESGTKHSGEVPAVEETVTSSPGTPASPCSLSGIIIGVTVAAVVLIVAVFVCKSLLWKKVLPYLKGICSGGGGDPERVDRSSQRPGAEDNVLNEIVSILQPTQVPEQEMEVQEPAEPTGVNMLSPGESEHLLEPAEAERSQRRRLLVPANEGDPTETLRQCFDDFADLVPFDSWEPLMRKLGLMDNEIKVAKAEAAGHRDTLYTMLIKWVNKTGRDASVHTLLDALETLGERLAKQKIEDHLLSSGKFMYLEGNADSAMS

SMILES | activity [1] [%] | activity [2] [%]
O=C(Nc1nc2ccccc2[nH]1)c1ccc(F)cc1 | 90.8 | 91
CCCCCCCCCCCC1N=C(N)NC(CCCO)=C1C(=O)OC (stereo unspecified) | 16.3 | 18.3
COc1ccc(-c2cc(CNc3nc(NC(C)C)nc4cc(-c5ccccc5)sc34)on2)cc1 | 91.6 | 92.4
Clc1ccccc1Nc1nnc(-c2ccncc2)s1 | 61.3 | 63.3
CSc1nc2ccc(NC(=O)c3ccccn3)cc2s1 | 83.2 | 80
COc1ccc(N(C(=O)CCl)C(C(=O)NCCc2ccccc2)c2cccs2)cc1Cl (stereo unspecified) | 98.3 | 99.1
CSc1ccc(C2NC(=O)c3ccccc3N2)cc1 (stereo unspecified) | 31.3 | 45.8
Fc1cccc(/C=N/Nc2nncc3ccccc23)c1 | 79.5 | 78.8
O=C(Nc1nc2ccccc2[nH]1)c1cc2ccccc2o1 | 87.2 | 87
COc1ccc(C2c3ccc4ccccc4c3Oc3ncn(CCCN(C)C)c(=N)c32)cc1 (stereo unspecified) | 24.2 | 76.8
CCCCN=C1NN=C(c2ccc3c(c2)OCCO3)CS1 | 47.9 | 31.8
Cc1cc(C)c2c(c1)/C(=C/C(=O)c1ccc(Br)s1)C(=O)N2 | 91.8 | 98
Cc1nc(=S)c2c([nH]1)-c1ccccc1CC21CCCCC1 | 92 | 76.4
CC[C@@H](C)[C@H](CNC)NC[C@@H](Cc1cccc2ccccc12)NCCc1cccc(C(F)(F)F)c1 | 86.9 | 97.8
CC(C)OC(=O)c1sc2nc(-c3ccccc3)ccc2c1N | 58.5 | 60.3
CC(C)Sc1cc(Cl)nc(NC(=O)Nc2ccccc2)n1 | 98.4 | 99.7
COc1cccc(C(=O)/C=C/Nc2cccc(O)c2)c1 | 86 | 71.5
CCC(=O)N1CCCc2cc(S(=O)(=O)N3CCN(c4ccccc4F)CC3)ccc21 | 17.2 | 1.9
Cc1ccc(CNc2nc3ccccc3n2C)cc1 | 59.8 | 53.8
Cc1cc(C)n(-c2ccc(C(=O)Nc3ccc(C)c(S(=O)(=O)N4CCOCC4)c3)cc2)n1 | 63.5 | 24.2
CN(C)CCCn1cnc2c(c1=N)C(c1ccccc1)c1ccc3ccccc3c1O2 (stereo unspecified) | 88.5 | 93.6
Nc1c(-c2ccccc2)cnc2cc(-c3ccccc3)nn12 | 73 | 67.4
Cc1cc(C)c2c(=N)c3ccccc3n(CCCCCCCCn3c4ccccc4c(=N)c4c(C)cc(C)nc43)c2n1 | 78.3 | 98.7
